HepG2 tox-1: HepG2 cytotoxicity, counter-screen for TGF-b inhibitors; AID 588856; HepG2 CAGA-GFP viability, ATP luminescence, 18 h; 410,000 tested, 0.76% active; Potency, µM (top dose mostly 46.1 µM), usual class: cytotoxic
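HepG2 CAGA-GFP cells (1000/well, DMEM with 1% FBS) received compound, then TGF-beta at 500 pg/mL final, and were incubated 18 hours at 37 degrees C. Viability was read by CellTiter-Glo luminescence. Media-only wells were set as complete cell-killing and DMSO as no toxicity.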
DT40 TDP1 no CPT: qHTS for Inhibitors of human tyrosyl-DNA phosphodiesterase 1 (TDP1): qHTS in cells in absence of CPT | DT40 Tdp1-/- hTDP1 cells, no CPT, ATP luminescence, 48 h | 420,000 tested, 15% active | Potency, µM (series often up to 46.2 µM), most hits filed as inhibitors; further: nearly all actives have a fitted effect of over 55% in size
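Camptothecin absent (DMSO only). Human TDP1-complemented DT40 knockout cells, 400 cells/well, 37 °C for minimum 48 hr; ATP measured via CellTiter-Glo, 30 min dark incubation, luminescence.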
TGFb SMAD3 inh: blocks TGF-b signaling; HepG2 CAGA-GFP TGF-b/SMAD3 reporter, GFP fluorescence, 18 h; TGF-beta stimulated, 500 pg/mL final; Potency, µM (highest dose often 46.1 µM), most hits filed as inhibitors; 410,000 tested, 1.2% active; AID 588855; further: nearly all actives have a fitted effect of over 65% in size
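Inhibition was scored as loss of TGF-beta-induced (500 pg/mL final, 18 hours, 37 degrees C) GFP in HEPG2 cells carrying a CAGA-GFP reporter, in DMEM with 1% FBS. Well GFP was summed per cell; Activity was normalised to unstimulated and stimulated DMSO wells, then concentration-response fitting.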
ATXN2 expr inh: reduces ATXN2 reporter expression in HEK-293 cells; AID 1745845; 360,000 tested, 0.72% active; HEK-293 ATXN2-luciferase reporter, luminescence, 24 h; Potency, µM (top dose mostly 57 µM), most hits filed as inhibitors; further: nearly all actives have a fitted effect of over 55% in size
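qHTS (up to 57 uM final) was run with 24 h compound exposure of reporter cells at 37 °C. Each well was multiplexed: SteadyGlo luminescence measured ATXN2-luciferase expression after a fluorogenic Gly-Phe-AFC viability readout (25 uM final).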
TDP1 cell CPT: DT40-hTDP1 cell growth loss with CPT. chicken DT40 Tdp1-/-;hTDP1 cells + 20 nM CPT, ATP luminescence, 48 h. Potency, µM (top dose mostly 46.2 µM), usual class: inhibitors. 420,000 tested, 12% active. AID 686979; further: nearly all actives have a fitted effect of over 55% in size
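Cell growth measured by CellTiter-Glo luminescence after a minimum 48 h, 37 C compound exposure with 20 nM CPT in Tdp1-knockout DT40 cells stably expressing hTDP1, seeded 400/well; qHTS titration format.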
S2 tox: cell viability loss in ATXN counter-screen. AID 651635. S2 cells (HEK-293 line with an ATXN2-luciferase reporter) viability, CellTiter-Fluor protease fluorescence, 24 h. Potency, µM (series often up to 56.7 µM), hits mostly cytotoxic. 400,000 tested, 0.49% active; further: nearly all actives have a fitted effect of over 40% in size
TGFb CAGA inh: confirmation of TGF-b signaling inhibitors in HepG2 reporter cells; HepG2 CAGA-GFP TGF-b reporter, GFP fluorescence, 18 h; cells stimulated with TGF-beta, 500 pg/mL; 1,600 tested, 63% active; shares compounds with TGFb SMAD3 inh; Potency, µM (series often up to 46.1 µM), actives largely listed as inhibitors; further: nearly all actives have a fitted effect of over 65% in size
HepG2 tox-2: toxic to HepG2 cells in TGF-b counterscreen; shares compounds with TGFb SMAD3 inh; HepG2 CAGA-GFP viability, ATP luminescence, 18 h; cells stimulated with TGF-beta, 500 pg/mL; Potency, µM (doses to about 46.1 µM), actives largely listed as inhibitors; 1,600 tested, 27% active; AID 720535; further: nearly all actives have a fitted effect of over 70% in size
CCL64 TGFb inh: orthogonal confirmation of TGF-b inhibitors in CCL64 cells. Potency, µM (series often up to 46.1 µM), actives largely listed as inhibitors. CCL64 CAGA-GFP reporter, TGF-b stimulated, GFP fluorescence, 18 h. 1,600 tested, 41% active. shares compounds with TGFb SMAD3 inh. AID 720536; further: nearly all actives have a fitted effect of over 65% in size
TGFb COP inh: TGF-b inhibition validated with COP promoter; shares compounds with TGFb SMAD3 inh; HepG2 COP-GFP TGF-b reporter, GFP fluorescence, 18 h; cells stimulated by added recombinant TGF-beta; Potency, µM (top dose mostly 46.1 µM), usual class: inhibitors; 1,600 tested, 3% active; further: nearly all actives have a fitted effect of over 70% in size
Of the large screens only hits and unclear results are named; the others gave an inactive call (follow-up assays come after a bar, where shown). Most compounds without a hit are left out; they make up all but 17% or so of the library. The call rests on the fitted dose curve; in most records, active means well fitted curve in the direction sought with a large enough effect; inconclusive means small, poorly fitted or top-dose-only effect, or another doubt; inactive means no such curve, though single readings can be large; an effect the other way counts as inactive or inconclusive.

O=C(N/N=C/c1ccccn1)c1cc(-c2ccncc2)nc2ccccc12	DT40 TDP1 no CPT inconclusive, ATXN2 expr inh inconclusive, TDP1 cell CPT inconclusive, S2 tox inconclusive
CCc1nc2ccccc2c(C(=O)OCC(=O)Nc2cccc(S(=O)(=O)NC3=NCCCCC3)c2)c1C	DT40 TDP1 no CPT 4.61µM, TGFb SMAD3 inh 11.2µM, ATXN2 expr inh 22.4µM, TDP1 cell CPT 16.4µM, S2 tox inconclusive | TGFb CAGA inh 7.31µM | HepG2 tox-2 inconclusive | CCL64 TGFb inh inconclusive | TGFb COP inh inactive
Cc1cc(NC(=O)CS(=O)(=O)c2cn(Cc3cccc(Br)c3)c3ccccc23)no1	DT40 TDP1 no CPT inconclusive, TGFb SMAD3 inh 10µM, ATXN2 expr inh inconclusive, TDP1 cell CPT 25.9µM, S2 tox inconclusive | TGFb CAGA inh 11.6µM | HepG2 tox-2 inactive | CCL64 TGFb inh inconclusive | TGFb COP inh inactive
COc1ccccc1NC(=O)Cn1c(CCC(=O)O)ccc1-c1ccccc1	none
CC(C)C[C@H](NC(=O)c1nc[nH]c1C(=O)N1CCN(c2ccccc2)CC1)C(=O)OC(C)(C)C	DT40 TDP1 no CPT inconclusive, TGFb SMAD3 inh inconclusive, TDP1 cell CPT 21µM | TGFb CAGA inh inactive | HepG2 tox-2 inactive | CCL64 TGFb inh inactive | TGFb COP inh inactive
COc1cccc(CN(C(=O)Cc2c[nH]c3ccccc23)C(C(=O)NC2CCCCC2)c2ccc(C)o2)c1 (centres undefined)	DT40 TDP1 no CPT 16.4µM, TGFb SMAD3 inh 15.8µM, ATXN2 expr inh inconclusive, TDP1 cell CPT 16.4µM, S2 tox inconclusive | TGFb CAGA inh 25.9µM | HepG2 tox-2 inconclusive | CCL64 TGFb inh inconclusive | TGFb COP inh inactive
Cc1cccc(N2C(=O)c3cccc(Oc4ccc(Cl)cc4)c3C2=O)c1	none (no result: ATXN2 expr inh)
O=S(=O)(c1cc(F)ccc1F)N1CCN(c2ncnc3ccccc23)CC1	DT40 TDP1 no CPT 2.06µM, TGFb SMAD3 inh 12.6µM, TDP1 cell CPT 2.31µM (no result: ATXN2 expr inh) | TGFb CAGA inh 8.2µM | HepG2 tox-2 inactive | CCL64 TGFb inh inactive | TGFb COP inh inactive
COc1ccc(Cc2c(-c3cccc(Br)c3)nc3ccc(Br)cn23)c(C)c1	DT40 TDP1 no CPT inconclusive, TGFb SMAD3 inh inconclusive, TDP1 cell CPT inconclusive | TGFb CAGA inh inconclusive | HepG2 tox-2 inconclusive | CCL64 TGFb inh inconclusive | TGFb COP inh inactive
O=C1CCCN1CCCNc1nc(NCc2cccs2)nc2ccsc12	DT40 TDP1 no CPT 16.4µM, TGFb SMAD3 inh 10µM, TDP1 cell CPT 20.6µM, S2 tox inconclusive | TGFb CAGA inh 6.51µM | HepG2 tox-2 inconclusive | CCL64 TGFb inh inconclusive | TGFb COP inh inactive
CC1(C(=O)Nc2ccc3c(c2)OCCO3)CN(S(C)(=O)=O)CC(=O)N1CCCn1ccnc1 (centres undefined)	none (no result: HepG2 tox-1, TGFb SMAD3 inh, ATXN2 expr inh, S2 tox)
O=C(NC(Nc1nc2ccc([N+](=O)[O-])cc2s1)(C(F)(F)F)C(F)(F)F)c1cccnc1	DT40 TDP1 no CPT 2.31µM, TGFb SMAD3 inh 3.16µM, ATXN2 expr inh inconclusive, TDP1 cell CPT 3.66µM, S2 tox inconclusive | TGFb CAGA inh 4.11µM | HepG2 tox-2 1.64µM | CCL64 TGFb inh 5.8µM | TGFb COP inh inactive
O=c1[nH]c(C2CCN(S(=O)(=O)Cc3ccccc3)CC2)nc2c1nnn2Cc1ccccc1	DT40 TDP1 no CPT inconclusive, TDP1 cell CPT inconclusive
Cc1ccc(OC2CCN(C(=O)[C@H]3O[C@@H](n4ccc(N)nc4=O)[C@H](O)[C@@H]3O)CC2)cc1	none
COc1ccc(N2CCN(C(=O)c3ccc(SC)cc3OC)CC2)cc1	DT40 TDP1 no CPT inconclusive (no result: ATXN2 expr inh)
CC1CN(C(=S)Nc2cccc([N+](=O)[O-])c2)CC(C)O1 (centres undefined)	none
Cc1nn2c(NCc3ccccn3)c3c(nc2c1-c1ccccc1)CCC3	DT40 TDP1 no CPT 4.6µM, TGFb SMAD3 inh 11µM, ATXN2 expr inh inconclusive, TDP1 cell CPT 2.6µM, S2 tox inconclusive | TGFb CAGA inh inconclusive | HepG2 tox-2 inconclusive | CCL64 TGFb inh inconclusive | TGFb COP inh inactive
NC(=O)c1ccccc1N=Cc1cccnc1	TDP1 cell CPT inconclusive
O=C(CNC1CCCCC1)NN=C(c1ccccc1)c1ccccc1	DT40 TDP1 no CPT inconclusive, TDP1 cell CPT inconclusive
COc1cccc(Cl)c1NC(=O)N1CCN(c2cc(C)nc3ccccc23)CC1	DT40 TDP1 no CPT inconclusive, TGFb SMAD3 inh 12.6µM, ATXN2 expr inh inconclusive, TDP1 cell CPT 16.4µM, S2 tox inconclusive | TGFb CAGA inh inactive | HepG2 tox-2 inconclusive | CCL64 TGFb inh inconclusive | TGFb COP inh inactive
O=C(Oc1ccc(Cl)c2cccnc12)c1cccnc1	DT40 TDP1 no CPT inconclusive, TGFb SMAD3 inh 10µM, TDP1 cell CPT inconclusive (no result: S2 tox) | TGFb CAGA inh inactive | HepG2 tox-2 inactive | CCL64 TGFb inh inconclusive | TGFb COP inh inactive
Cc1ccc(S(=O)(=O)N2CC=C(c3ccc(F)cc3)CC2)cc1	DT40 TDP1 no CPT inconclusive, TGFb SMAD3 inh 3.16µM, S2 tox inconclusive | TGFb CAGA inh inconclusive | HepG2 tox-2 inactive | CCL64 TGFb inh inactive | TGFb COP inh inactive
CCN1CCN(c2ncnc3scc(-c4ccc(OC)cc4)c23)CC1	none
Cc1c(C(=O)NC2CCCCC2)sc2ncnc(NCCN(C)C)c12	none (no result: HepG2 tox-1, TGFb SMAD3 inh, ATXN2 expr inh)
CCc1cc(=O)oc2c(CNCc3ccc(OC)cc3OC)c(O)c(Cl)cc12	none (no result: S2 tox)

Assay outcomes as filed in PubChem BioAssay.
